# Records with an inconclusive call do not appear. Entries that show only a call come without a potency. The source made the active and inactive calls. Calls come from the whole dose curve; as a rule, active = well fitted curve in the direction sought with a large enough effect; inconclusive = small, poorly fitted or top-dose-only effect, or another doubt; inactive = no such curve, though single readings can be large; an effect the other way counts as inactive or inconclusive.
# Tested on: not listed separately
# Experiment: Cytometry Cell-Based qHTS for Inhibitors of the mTORC1 Signaling Pathway in MEF cells (AID 2668);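 note: Tsc2-/- p53-/- mouse embryonic fibroblasts stably re-expressing wild-type Tsc2; percent cells positive for phospho-rpS6 Ser235/236 relative to propidium iodide stain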
# Settings: mTORC1 pathway readout; series mostly up to 38.3 µM
# Summary of the method: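 Pathway inhibition in WT Tsc2-rescued Tsc2-/-, p53-/- MEFs is measured as the Alexa-488 phospho-rpS6 to propidium iodide intensity ratio after 24 hrs of compound at 37 degree Celsius. PI-stained cell number gives viability.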
row,SMILES,Potency
1,CC(=O)SCC[N+](C)(C)C,inactive
2,O=C(O)c1cc(=O)c2ccccc2[nH]1,inactive
3,NCCCCCCCCCCN,inactive
4,CN1[C@@H](CC(=O)c2ccccc2)CCC[C@H]1C[C@H](O)c1ccccc1,inactive
5,Cc1ccc(C(=O)O[C@H](C(=O)O)[C@@H](OC(=O)c2ccc(C)cc2)C(=O)O)cc1 (tested in a mixture with another compound),inactive
6,OCC1O[C@H](O)C(Cl)C(O)C1O (some centres not stated),inactive
7,NCCCCC(=O)O,inactive
8,NC(=O)C(=O)O,inactive
9,O=C(O)CC1CCCc2ccccc2C1O (configuration not stated),inactive
10,S=C(S)OC1CC2CC1C1CCCC21 (configuration not stated),inactive
11,CC(=O)N[C@H](C(=O)O)C(C)(C)SN=O,inactive
12,CC1CN(S(=O)(=O)c2cccc3cnccc23)CCN1 (configuration not stated),inactive
13,CCCCCCCCCCCCCCCC(=O)NCC(COP(=O)([O-])OCC[N+](C)(C)C)OCC (configuration not stated),inactive
14,CN(C)c1nc(N)c(C(=O)N=C(N)N)nc1Cl,inactive
15,N=C(N)SCCc1ccc(CCSC(=N)N)cc1,inactive
16,CC1(C)CCC=[N+]1[O-],inactive
17,CN1CCC[C@H]1c1cccnc1,inactive
18,O=C(O)CNC(=O)C(CS)Cc1ccccc1 (configuration not stated),inactive
19,C=CC(N)CCC(=O)O (configuration not stated),inactive
20,COc1cc2c(CCNC(C)=O)c[nH]c2cc1Cl,inactive
21,COc1cc(C(O)CO)ccc1OS(=O)(=O)O (configuration not stated),inactive
22,c1ccc(-c2ccccn2)nc1,inactive
23,NO,inactive
24,O=C(O)c1cc(=O)c2c(Cl)cc(Cl)cc2[nH]1,inactive
25,NCCSSCCN,inactive
26,O=c1[nH]c2cc([N+](=O)[O-])c([N+](=O)[O-])cc2[nH]c1=O,inactive
27,CN1C2CCC1CC(OC(=O)C(O)c1ccccc1)C2 (configuration not stated),inactive
28,O=C(O)[C@@H]1C[C@@H](C(=O)O)N1,inactive
29,Cn1c(=O)c2[nH]c(-c3ccccc3)nc2n(C)c1=O,inactive

# Tested on: not listed separately
# Experiment: Validation screen for small molecules that induce DNA re-replication in MCF 10A normal breast cells (AID 463097); note: nearly all actives have a fitted effect of over 60% in size
# Settings: MCF 10A cells, DNA re-replication phenotype imaging; series mostly up to 46.1 µM
# Summary of the method: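 DNA re-replication was detected as a rise in nuclei with elevated Hoechst fluorescence after a 48 hr compound exposure of MCF 10A cells at 37 C.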
row,SMILES,Potency
1,CC(=O)SCC[N+](C)(C)C,inactive
2,O=C(O)c1cc(=O)c2ccccc2[nH]1,inactive
3,NCCCCCCCCCCN,inactive
4,CN1[C@@H](CC(=O)c2ccccc2)CCC[C@H]1C[C@H](O)c1ccccc1,inactive
5,Cc1ccc(C(=O)O[C@H](C(=O)O)[C@@H](OC(=O)c2ccc(C)cc2)C(=O)O)cc1 (tested in a mixture with another compound),inactive
6,CC(C)(C)NCC(O)COc1nsnc1N1CCOCC1 (configuration not stated),inactive
7,OCC1O[C@H](O)C(Cl)C(O)C1O (some centres not stated),inactive
8,CN[C@H](CC(C)C)C(=O)N[C@H]1C(=O)N[C@@H](CC(N)=O)C(=O)N[C@H]2C(=O)N[C@H]3C(=O)N[C@H](C(=O)N[C@H](C(=O)O)c4cc(O)cc(O)c4-c4cc3ccc4O)[C@H](O)c3ccc(c(Cl)c3)Oc3cc2cc(c3O[C@@H]2O[C@H](CO)[C@@H](O)[C@H](O)[C@H]2O[C@H]2C[C@](C)(N)[C@H](O)[C@H](C)O2)Oc2ccc(cc2Cl)[C@H]1O,inactive
9,NCCCCC(=O)O,inactive
10,NC(=O)C(=O)O,inactive
11,O=C(O)CC1CCCc2ccccc2C1O (configuration not stated),inactive
12,C=C/C(C)=C/[C@@]1(C)SC(=O)C(C)=C1O,inactive
13,CC(=O)N[C@H](C(=O)O)C(C)(C)SN=O,inactive
14,CC1CN(S(=O)(=O)c2cccc3cnccc23)CCN1 (configuration not stated),inactive
15,CO/N=C(\C(=O)N[C@@H]1C(=O)N2C(C(=O)O)=C(COC(C)=O)CS[C@H]12)c1csc(N)n1 (stereo in doubt),inactive
16,CN(C)c1nc(N)c(C(=O)N=C(N)N)nc1Cl,inactive

row,SMILES,Potency
1,N=C(N)SCCc1ccc(CCSC(=N)N)cc1,inactive
2,CC1(C)CCC=[N+]1[O-],inactive
3,CN1CCC[C@H]1c1cccnc1,inactive
4,O=C(O)CNC(=O)C(CS)Cc1ccccc1 (configuration not stated),inactive
5,C=CC(N)CCC(=O)O (configuration not stated),inactive
6,COc1cc2c(CCNC(C)=O)c[nH]c2cc1Cl,inactive
7,COc1cc(C(O)CO)ccc1OS(=O)(=O)O (configuration not stated),inactive
8,c1ccc(-c2ccccn2)nc1,inactive
9,NO,inactive
10,O=C(O)c1cc(=O)c2c(Cl)cc(Cl)cc2[nH]1,inactive
11,NCCSSCCN,inactive
12,O=c1[nH]c2cc([N+](=O)[O-])c([N+](=O)[O-])cc2[nH]c1=O,inactive
13,CN1C2CCC1CC(OC(=O)C(O)c1ccccc1)C2 (configuration not stated),inactive
14,O=C(O)[C@@H]1C[C@@H](C(=O)O)N1,inactive
15,Cn1c(=O)c2[nH]c(-c3ccccc3)nc2n(C)c1=O,inactive

# Molecular target: Ubiquitin carboxyl-terminal hydrolase 2 (Homo sapiens) (UniProt O75604)
# Experiment: qHTS Validation Assay for Inhibitors of Ubiquitin-specific Protease USP2a Using CHOP2 as the Reporter (AID 463106)
# Settings: USP2a cleavage of CHOP2 reporter, enzymatic; series mostly up to 38.3 µM
# Summary of the method: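 Fluorescence read-out at Ex 485nm/Em 531nm after 60min RT, following addition of 25nM Ub-CHOP2 plus 25nM reporter substrate to USP2 core (10nM) pretreated 30min with compound. Data normalized to NEM full inhibition; concentration-response curves fitted.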
# Chain of Ubiquitin carboxyl-terminal hydrolase 2 (Homo sapiens) (O75604 whole entry, looked up): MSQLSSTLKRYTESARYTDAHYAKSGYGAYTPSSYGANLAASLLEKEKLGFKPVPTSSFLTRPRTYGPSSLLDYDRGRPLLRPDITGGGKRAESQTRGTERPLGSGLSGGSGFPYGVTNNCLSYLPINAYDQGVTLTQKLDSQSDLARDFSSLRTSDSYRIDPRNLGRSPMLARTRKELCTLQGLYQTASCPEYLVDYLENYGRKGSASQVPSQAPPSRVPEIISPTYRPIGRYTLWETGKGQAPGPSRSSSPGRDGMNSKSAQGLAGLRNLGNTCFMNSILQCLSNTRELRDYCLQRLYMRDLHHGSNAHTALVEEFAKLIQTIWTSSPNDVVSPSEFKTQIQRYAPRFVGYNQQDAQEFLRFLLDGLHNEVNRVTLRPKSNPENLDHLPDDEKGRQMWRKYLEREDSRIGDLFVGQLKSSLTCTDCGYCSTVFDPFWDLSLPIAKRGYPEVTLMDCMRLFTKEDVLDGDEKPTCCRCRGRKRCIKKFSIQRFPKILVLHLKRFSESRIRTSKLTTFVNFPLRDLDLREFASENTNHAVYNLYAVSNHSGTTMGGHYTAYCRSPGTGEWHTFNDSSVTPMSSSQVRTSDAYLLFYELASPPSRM
row,SMILES,Potency
1,CC(=O)SCC[N+](C)(C)C,inactive
2,O=C(O)c1cc(=O)c2ccccc2[nH]1,inactive
3,NCCCCCCCCCCN,inactive
4,C[C@@H](CN1CCC(Cc2ccccc2)CC1)[C@@H](O)c1ccc(O)cc1,inactive
5,Cc1ccc(C(=O)O[C@H](C(=O)O)[C@@H](OC(=O)c2ccc(C)cc2)C(=O)O)cc1 (tested in a mixture with another compound),inactive
6,OCC1O[C@H](O)C(Cl)C(O)C1O (some centres not stated),inactive
7,NCCCCC(=O)O,inactive
8,O=C(O)CC1CCCc2ccccc2C1O (configuration not stated),inactive
9,CC1CN(S(=O)(=O)c2cccc3cnccc23)CCN1 (configuration not stated),inactive
10,CCCCCCCCCCCCCCCC(=O)NCC(COP(=O)([O-])OCC[N+](C)(C)C)OCC (configuration not stated),inactive
11,N=C(N)SCCc1ccc(CCSC(=N)N)cc1,inactive
12,CC1(C)CCC=[N+]1[O-],inactive
13,CN1CCC[C@H]1c1cccnc1,inactive
14,C=CC(N)CCC(=O)O (configuration not stated),inactive
15,COc1cc2c(CCNC(C)=O)c[nH]c2cc1Cl,inactive
16,COc1cc(C(O)CO)ccc1OS(=O)(=O)O (configuration not stated),inactive
17,c1ccc(-c2ccccn2)nc1,inactive
18,NO,inactive
19,O=C(O)c1cc(=O)c2c(Cl)cc(Cl)cc2[nH]1,inactive
20,NCCSSCCN,inactive
21,O=C(O)[C@@H]1C[C@@H](C(=O)O)N1,inactive
22,Cn1c(=O)c2[nH]c(-c3ccccc3)nc2n(C)c1=O,inactive

# — PubChem BioAssay (NCATS)
